hgDAF12 agonist = H. glycines DAF-12 receptor agonists, primary screen, cell-based, luminescence, HEK293, GAL4 fusion, UAS-luciferase; HEK293 GAL4-hgDAF12 UAS-luciferase reporter, agonist luminescence; normalized to butyrate control; activation, % at 6.8 µM; hit rate 1.8% among 370,000;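 active means activation above a cutoff set at the mean of all screened compounds plus 3 SD, cut at about 10% in these data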
DAX1 inh-1 = DAX1 (NR0B1) inhibitors on StAR promoter, primary screen, cell-based, luminescence, SF-1 (NR5A1), full-length DAX-1. inhibition, % at 6.8 µM. HEK293T StAR-luciferase reporter, SF-1/DAX-1 repression relief. hit rate 1.1% among 370,000. AID 652010, 2013;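 active means inhibition above the mean over all tested compounds plus 3 SD, cut at about 3.6% in these data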;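 further: higher inhibition means more luminescence from relief of DAX-1 repression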
SMARCA2 activ = SMARCA2 (BRM) function activators, primary screen, cell-based, luminescence, high throughput; hit rate 1% among 370,000; activation, % at 9.1 µM; MG213 cells, MMTV-luciferase reporter, dexamethasone, overnight; AID 652017, 2013; in the data active means activation above about 7.8%
hcDAF-12 act = H. contortus DAF-12 nuclear receptor activators, primary screen, cell-based, luminescence, HEK293, lit1-tk-luc reporter; HEK293 hcDAF-12 lit1-tk-luc reporter; 0% DMSO, 100% Δ7-dafachronic acid; activation, % at 6.8 µM; hit rate 1.4% among 370,000;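 active means activation above the mean of all tested compounds plus 3 SD, cut at about 5.5% in these data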
ssDAF12 agonist = S. stercoralis DAF-12 nuclear receptor activators, primary screen, cell-based, luminescence, HEK293, GRIP1 co-expression, lit1-tk-luc. Nuclear hormone receptor DAF-12 (Strongyloides stercoralis). HEK293 ssDAF-12/GRIP1 lit1-tk-luc reporter; % of 3 µM dafachronic acid response. activation, % at 6.8 µM. hit rate 1% among 370,000;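 active means activation above the mean over all tested compounds plus 3 SD, cut at about 0.9% in these data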
DAX1 inh-2 = DAX1 (NR0B1) inhibitors, primary screen, cell-based, HEK293, Gal4-DAX1, luciferase luminescence | hit rate 0.99% among 340,000 | Nuclear receptor subfamily 0 group B member 1 (Homo sapiens), P51843 | HEK293 Gal4-DAX1 luciferase reporter | inhibition, % at 6.75 µM;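 active means inhibition above the mean over all tested compounds plus 3 SD, cut at about 4.2% in these data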;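 further: inhibition shows as a rise in luminescence from relieved DAX1 repression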
Target sequence (P51843 207-470 limits assumed): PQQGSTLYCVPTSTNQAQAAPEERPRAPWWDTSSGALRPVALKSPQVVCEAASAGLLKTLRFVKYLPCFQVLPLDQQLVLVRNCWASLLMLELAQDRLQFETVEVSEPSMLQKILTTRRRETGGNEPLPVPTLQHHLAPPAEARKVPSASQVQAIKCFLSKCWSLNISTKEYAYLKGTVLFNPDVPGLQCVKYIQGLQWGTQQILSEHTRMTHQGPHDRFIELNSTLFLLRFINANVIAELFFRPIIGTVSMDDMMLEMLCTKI
DAX1 conf = DAX1 (NR0B1) inhibitors relieving SF-1 repression, confirmation, cell-based, luminescence, HEK293T, full-length DAX-1, SF-1 activated StAR promoter. hit rate 87% among 2,400. inhibition, % at 6.8 µM. shares compounds with DAX1 inh-1. HEK293T StAR-promoter luciferase reporter, SF-1/DAX-1 repression;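 active means inhibition above the average of every tested compound plus 3 SD, cut at about 3.8% in these data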
SF1 mutant ctr = StAR reporter signal changes without DAX1, counter-screen for DAX1 inhibitor project, cell-based, luminescence, AF-2 mutant SF-1, transactivation; shares compounds with DAX1 inh-1; HEK293 StAR-luciferase, SF-1 AF2 mutant; inhibition, % at 6.8 µM; hit rate 78% among 2,400; AID 652136, 2013;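 active means inhibition above the mean of all tested compounds plus 3 SD, cut at about 3% in these data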
LXRb hcDAF ctr = LXR agonists, Gal4 luciferase reporter, confirmation, counter-screen for hcDAF-12 agonist project, cell-based, luminescence, HEK293, H. contortus campaign. 3,400 tested, under 10 active. shares compounds with hcDAF-12 act. activation, % at 6.8 µM. AID 743027, 2013. HEK293 Gal4-LXR tk-luc reporter, 24 h; normalized: DMSO 0%, positive control 100%;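 active means mean percent activation of the reporter above a cutoff set as the average over tested compounds plus their standard deviation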
hcDAF12 conf = H. contortus DAF-12 receptor agonists, confirmation, cell-based, luminescence, HEK293, lit1-tk-luc, triplicate | shares compounds with hcDAF-12 act | HEK293 hcDAF-12 lit1-tk-luc reporter; % of Δ7-dafachronic acid response | activation, % at 6.8 µM | hit rate 61% among 3,400;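 active means mean activation across triplicate tests above the threshold derived from the earlier primary screen, cut at about 5.5% in these data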
Large screens that a line does not name were inactive (follow-up assays come after a bar, where shown). In the library only some 4.8% were active in any assay of this set; here they are far more common.

Cc1cccc(Nc2nc3c(S(=O)(=O)c4ccccc4)nnn3c3ccccc23)c1	none
O=C(Nc1ccncc1)c1cc2ccccc2cc1O	hgDAF12 agonist 12, DAX1 inh-1 6.2, hcDAF-12 act 6.7 | DAX1 conf 7.3 | SF1 mutant ctr 5.8 | LXRb hcDAF ctr inactive | hcDAF12 conf 6.3
CCOC(=O)[C@H]1[C@H]2COc3cc(OC)ccc3[C@@H]2N2C(=O)CN(Cc3ccccc3)C(=O)[C@@]12C	none
Nc1ccccc1C=C1Cc2ccccc2C1=O	hgDAF12 agonist 21.6, DAX1 inh-1 7.7, hcDAF-12 act 13.0, ssDAF12 agonist 3.2 | DAX1 conf 17.0 | SF1 mutant ctr 7.4 | LXRb hcDAF ctr inactive | hcDAF12 conf 10.7
O=C(O)c1cc(N/N=C/C(Cl)=C/c2ccccc2)ccc1Cl	hgDAF12 agonist 28, DAX1 inh-1 13, hcDAF-12 act 11, ssDAF12 agonist 2.2 | DAX1 conf 22 | SF1 mutant ctr 12 | LXRb hcDAF ctr inactive | hcDAF12 conf 13
CC(=O)c1c(C)[nH]c(C(=O)Nc2cccc(C)n2)c1C	hgDAF12 agonist 12, DAX1 inh-1 12, hcDAF-12 act 6.9 | DAX1 conf 11 | SF1 mutant ctr 4.7 | LXRb hcDAF ctr inactive | hcDAF12 conf inactive
COc1ccc(CNC(=O)c2cccc(C)c2[N+](=O)[O-])cc1	none
CC(C)(C)c1ccc(C(=O)Nc2cnccn2)cc1	DAX1 inh-1 5.3, hcDAF-12 act 6.7 | DAX1 conf 14 | SF1 mutant ctr 7.3 | LXRb hcDAF ctr inactive | hcDAF12 conf inactive
COc1ccccc1-c1nc(-c2ccc(Br)o2)no1	hgDAF12 agonist 20, DAX1 inh-1 7.9, hcDAF-12 act 26, ssDAF12 agonist 4.5 | DAX1 conf 17 | SF1 mutant ctr 8.2 | LXRb hcDAF ctr inactive | hcDAF12 conf 21
O=C(c1c(O)c2ccccc2oc1=O)C1CCC1	none
Cc1onc(-c2c(Cl)cccc2Cl)c1-c1nnc(-c2ccc(Cl)cc2)o1	none
Oc1ccccc1/C=C/c1noc(-c2ccccc2O)n1	hgDAF12 agonist 18, DAX1 inh-1 6.1, hcDAF-12 act 15, ssDAF12 agonist 3.9, DAX1 inh-2 7.5 | DAX1 conf 13 | SF1 mutant ctr 9.3 | LXRb hcDAF ctr inactive | hcDAF12 conf 12
COc1cc(/C=C/C(=O)O)cc(OC)c1OC	none
Cc1ccc(NC(=O)Cc2nc(CCl)cs2)cc1	none
O=C(NCCCN1CCN(Cc2ccccc2Cl)CC1)Nc1ccccc1	none

High-throughput results deposited in PubChem by The Scripps Research Institute Molecular Screening Center.
